Results as given in PubChem BioAssay (EPA / NIEHS).
Several values for one entry are separate records, joined by “and”; a condition that tells them apart may be missing. Equal entries are not always repeated. Inconclusive results are not listed. Where a structure was tested more than once in an assay, its records may differ in their call. Activity calls are given as the source filed them. The calls were made as follows, unless noted: active = hit-call score of the fitted dose curve at least 0.9, where 1 is the maximum; inactive = score below 0.9.

Key:
[1] = read-out: Interleukin-8 (IL8), CXCL8 (gene 3576); assay: BSK_3C_IL8: BioMAP Diversity Plus: 3C Assay for Interleukin-8 (IL8) Biomarker Activity (AID 2283020); settings: primary human endothelial cells (HUVEC); actives raise or lower the signal
Procedure, shortened: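 Endothelial primary cells of human umbilical vein origin are dosed with chemical; after 24 h the IL-8 biomarker is measured by ELISA, and concentration–response is fitted in both directions versus DMSO.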

[2] = read-out: Monokine induced gamma interferon (MIG), CXCL9 (gene 4283); assay: BSK_3C_MIG: BioMAP Diversity Plus: 3C Assay for Monokine induced gamma interferon (MIG) Biomarker Activity (AID 2283021); settings: primary human endothelial cells (HUVEC); actives raise or lower the signal
Procedure, shortened: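 Endothelial primary cells (human umbilical vein) are dosed with test chemical in the 3C system. MIG levels are measured by ELISA at 24 h and fitted in both directions relative to DMSO.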

[3] = molecular target: human Vitamin D Receptor (VDR), VDR (gene 7421) (UniProt P11473); assay: ATG_VDR_TRANS: Attagene TRANS-FACTORIAL HepG2 Assay for human Vitamin D Receptor (VDR) (AID 2283022; active = hit-call score of the fitted dose curve at least 0.9, where 1 is the maximum)
Chain of human Vitamin D Receptor (VDR), VDR (gene 7421) (P11473 whole entry, looked up, the tested form may be a part): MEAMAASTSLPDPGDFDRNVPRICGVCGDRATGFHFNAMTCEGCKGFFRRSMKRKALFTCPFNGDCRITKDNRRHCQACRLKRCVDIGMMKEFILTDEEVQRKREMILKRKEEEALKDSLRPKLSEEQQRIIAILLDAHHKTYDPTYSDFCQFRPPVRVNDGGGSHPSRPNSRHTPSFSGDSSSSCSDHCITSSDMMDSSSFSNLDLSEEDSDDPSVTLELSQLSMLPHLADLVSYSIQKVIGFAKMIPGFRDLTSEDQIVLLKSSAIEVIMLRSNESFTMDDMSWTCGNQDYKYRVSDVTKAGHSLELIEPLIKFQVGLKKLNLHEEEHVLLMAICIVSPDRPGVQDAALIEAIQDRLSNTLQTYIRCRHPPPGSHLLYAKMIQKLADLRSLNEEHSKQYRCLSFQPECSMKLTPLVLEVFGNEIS
Procedure, shortened: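 Transactivation by an exogenous VDR-Gal4 chimera in transiently transfected HepG2 cells was measured as reporter transcript level 24 hours after chemical treatment. RT-PCR products were analysed by capillary electrophoresis and fitted in the positive direction relative to DMSO.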

[4] = BSK_3C_SRB: Viability Assessment in the BioMAP Diversity Plus: 3C Assay (AID 2283023); settings: primary human endothelial cells (HUVEC);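 also: fitted both ways against DMSO so a hit may be signal rise or drop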
Procedure, shortened: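 Cytotoxicity readout in parallel HUVEC 3C cultures: after 24 h compound exposure, cells fixed with 10% TCA, stained with 0.1% SRB and read at 560 nm. Gain or loss relative to DMSO fitted.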

[5] = read-out: Matrix Metallopeptidase 1 (MMP1), MMP1 (gene 4312); assay: BSK_BE3C_MMP1: BioMAP Diversity Plus: BE3C Assay for Matrix Metallopeptidase 1 (MMP1) Biomarker Activity (AID 2283024); settings: primary human bronchial epithelial cells; actives raise or lower the signal
Procedure, shortened: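 MMP1 signal, measured by ELISA after a 24 h chemical exposure of human primary bronchial epithelial cells, is analysed with bidirectional fitting using DMSO as negative control.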

[6] = read-out: Pselectin, SELP (gene 6403); assay: BSK_4H_Pselectin: BioMAP Diversity Plus: 4H Assay for Pselectin Biomarker Activity (AID 2283026); settings: primary human endothelial cells (HUVEC); actives raise or lower the signal
Procedure, shortened: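 Endothelial primary cells (human umbilical vein) are dosed, incubated 24 h, and assayed for surface P-selectin by ELISA; responses in either direction are fitted relative to the DMSO negative control.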

[7] = BSK_4H_SRB: Viability Assessment in the BioMAP Diversity Plus: 4H Assay (AID 2283027); settings: primary human endothelial cells (HUVEC);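 also: cells exposed to compound for 24 h before staining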;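 as to AC50: curves fitted both ways versus DMSO so AC50 may be loss or gain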
Procedure, shortened: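 Cytotoxicity readout: sulforhodamine B (0.1%) staining of total protein after 10% TCA fixation, measured at 560 nm in human umbilical vein endothelium at 24 h. DMSO set the baseline; fitting was bidirectional.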

[8] = BSK_BE3C_SRB: Viability Assessment in the BioMAP Diversity Plus: BE3C Assay (AID 2283028); settings: primary human bronchial epithelial cells
Procedure, shortened: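 Cytotoxicity read-out: SRB (0.1%) staining of TCA-fixed (10%) human lung bronchial epithelial cells, absorbance 560 nm, 24 h post-dosing. Curves fitted both directions relative to DMSO.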

[9] = read-out: Thrombomodulin, THBD (gene 7056); assay: BSK_3C_Thrombomodulin: BioMAP Diversity Plus: 3C Assay for Thrombomodulin Biomarker Activity (AID 2283029); settings: primary human endothelial cells (HUVEC); actives raise or lower the signal
Procedure, shortened: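 Endothelial cells from umbilical vein are dosed with test chemical and incubated 24 h. Thrombomodulin is then quantified by ELISA, with DMSO serving as negative control and activity baseline.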

[10] = read-out: Urokinase-type plasminogen activator receptor (uPAR), PLAUR (gene 5329); assay: BSK_4H_uPAR: BioMAP Diversity Plus: 4H Assay for Urokinase-type plasminogen activator receptor (uPAR) Biomarker Activity (AID 2283030); settings: primary human endothelial cells (HUVEC); actives raise or lower the signal
Procedure, shortened: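 uPAR level read by ELISA on HUVEC cultures (BioMAP 4H) 24 h post-dosing, analyzed for gain or loss relative to DMSO. Parallel SRB staining assessed overt cytotoxicity.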

[11] = read-out: Vascular endothelial growth factor receptor 2 (Homo sapiens) (UniProt P35968); assay: BSK_4H_VEGFRII: BioMAP Diversity Plus: 4H Assay for Vascular endothelial growth factor receptor 2 (VEGFR2) Biomarker Activity (AID 2283031); settings: primary human endothelial cells (HUVEC); actives raise or lower the signal;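 as to AC50: cell-surface VEGFR2 protein level quantified by ELISA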
Procedure, shortened: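 Measured by ELISA after 24 h of compound treatment: VEGFR2 on primary human umbilical vein endothelial cells, fitted in both directions relative to DMSO. Parallel cultures received SRB staining (560 nm) for overt cytotoxicity.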

[12] = read-out: Human Leukocyte Antigen - DR isotype (HLADR), HLA-DRA (gene 3122); assay: BSK_BE3C_HLADR: BioMAP Diversity Plus: BE3C Assay for Human Leukocyte Antigen - DR isotype (HLADR) Biomarker Activity (AID 2283032); settings: primary human bronchial epithelial cells; actives raise or lower the signal
Procedure, shortened: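 Chemicals are dosed onto BE3C bronchial epithelial cultures of human origin and left 24 h. HLA-DR is then measured by ELISA, and the endpoint is fitted in both directions using DMSO as the activity baseline.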

[13] = read-out: Vascular cell adhesion molecule 1 (VCAM1), VCAM1 (gene 7412); assay: BSK_4H_VCAM1: BioMAP Diversity Plus: 4H Assay for Vascular cell adhesion molecule 1 (VCAM1) Biomarker Activity (AID 2283033); settings: primary human endothelial cells (HUVEC); actives raise or lower the signal
Procedure, shortened: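 Chemicals are added to primary human umbilical vein endothelial cells. After 24 h, VCAM-1 levels are measured by ELISA. Values come from bidirectional fitting referenced to DMSO.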

[14] = read-out: Interferon-gamma inducible Protein 10 (IP10), CXCL10 (gene 3627); assay: BSK_BE3C_IP10: BioMAP Diversity Plus: BE3C Assay for Interferon-gamma inducible Protein 10 (IP10) Biomarker Activity (AID 2283034); settings: primary human bronchial epithelial cells; actives raise or lower the signal
Procedure, shortened: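 IP-10 quantified by ELISA serves as the endpoint. Cells: primary human bronchial epithelium, read 24 h after compound addition. Activity is derived by bidirectional fitting with DMSO as negative control.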

[15] = read-out: Monokine induced gamma interferon (MIG), CXCL9 (gene 4283); assay: BSK_BE3C_MIG: BioMAP Diversity Plus: BE3C Assay for Monokine induced gamma interferon (MIG) Biomarker Activity (AID 2283035); settings: primary human bronchial epithelial cells; actives raise or lower the signal;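 also: MIG protein measured by ELISA in BE3C cultures after 24 h of dosing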
Procedure, shortened: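 hu bronchial epithelial 1° cells, 24 h cpd; MIG by ELISA; bidirectional fit, DMSO = baseline.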

[16] = read-out: Transforming growth factor beta 1 (TGFb1), TGFB1 (gene 7040); assay: BSK_BE3C_TGFb1: BioMAP Diversity Plus: BE3C Assay for Transforming growth factor beta 1 (TGFb1) Biomarker Activity (AID 2283036); settings: primary human bronchial epithelial cells; actives raise or lower the signal
Procedure, shortened: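 Bronchial epithelial primary cells are treated with test chemical, then TGF-b1 is quantified by ELISA after 24 hours. Values derive from bidirectional fitting against DMSO, with cytotoxicity checked by SRB staining in parallel cultures.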

[17] = read-out: Plasminogen activator inhibitor-1 (PAI1), SERPINE1 (gene 5054); assay: BSK_BE3C_PAI1: BioMAP Diversity Plus: BE3C Assay for Plasminogen activator inhibitor-1 (PAI1) Biomarker Activity (AID 2283037); settings: primary human bronchial epithelial cells; actives raise or lower the signal
Procedure, shortened: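 Values derive from bidirectional fitting against DMSO baseline of PAI-1 levels, measured by ELISA in human bronchial epithelial cells 24 h after compound addition.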

[18] = read-out: urokinase plasminogen activator (uPA), PLAU (gene 5328); assay: BSK_BE3C_uPA: BioMAP Diversity Plus: BE3C Assay for urokinase plasminogen activator (uPA) Biomarker Activity (AID 2283038); settings: primary human bronchial epithelial cells; actives raise or lower the signal;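 also: uPA protein level quantified by ELISA in cell cultures; uPA read one day after compound addition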
Procedure, shortened: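 ELISA for uPA on human primary bronchial epithelial cultures 24 h post-treatment, gain or loss against DMSO. Parallel SRB staining (0.1% after 10% TCA fixation, 560 nm) assessed overt cytotoxicity.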

[19] = read-out: Urokinase-type plasminogen activator receptor (uPAR), PLAUR (gene 5329); assay: BSK_BE3C_uPAR: BioMAP Diversity Plus: BE3C Assay for Urokinase-type plasminogen activator receptor (uPAR) Biomarker Activity (AID 2283039); settings: primary human bronchial epithelial cells; actives raise or lower the signal;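 also: uPAR protein level measured by ELISA on the cells; cells exposed to compound for one day before measurement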
Procedure, shortened: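 Steps: dose human primary bronchial epithelial cells, incubate 24 h, measure uPAR by ELISA, then fit gain- or loss-of-signal response bidirectionally relative to DMSO.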

[20] = read-out: Interleukin-6 (IL6), IL6 (gene 3569); assay: BSK_CASM3C_IL6: BioMAP Diversity Plus: CASM3C Assay for Interleukin-6 (IL6) Biomarker Activity for (AID 2283040); settings: primary human coronary artery smooth muscle cells; actives raise or lower the signal

Measured: AC50

CCN(CC)c1ccc(N=Nc2ccccc2)cc1
active: [1] 20 µM | [4] 12.1 µM | [6] 11.3 µM | [7] 20 µM | [11] 20 µM | [13] 16.9 µM | [14] 10.2 µM | [16] 20 µM | [17] 29.3 µM
inactive: all other assays above

CNS(=O)(=O)C(F)(F)C(F)(F)C(F)(F)C(F)(F)C(F)(F)C(F)(F)C(F)(F)C(F)(F)F
inactive: [1] | [2] | [3] | [4] | [5] | [6] | [7] | [8] | [9] | [10] | [11] | [12] | [13] | [14] | [15] | [18] | [19] | [20]
active: [7] 29.8 µM | [14] 13.3 µM

Cc1ccc(O)c(-n2nc3ccccc3n2)c1
inactive: all assays above

C[Si](Cl)(Cl)CCC(F)(F)C(F)(F)C(F)(F)C(F)(F)C(F)(F)C(F)(F)F
inactive: [1] | [2] | [3] | [4] | [5] | [6] | [7] | [8] | [9] | [10] | [11] | [12] | [13] | [14] | [15] | [17] | [18] | [19] | [20]
active: [10] 0.0248 µM

NS(=O)(=O)C(F)(F)C(F)(F)C(F)(F)C(F)(F)C(F)(F)C(F)(F)F
inactive: [1] | [2] | [3] | [6] | [8] | [9] | [10] | [11] | [12] | [13] | [15] | [18] | [20]
active: [4] 49.4 µM and 44.3 µM | [5] 30 µM and 33.2 µM | [7] 37.2 µM and 30 µM | [13] 30 µM | [14] 30 µM and 24.4 µM
